Measurements reported in PubChem BioAssay AID1159580 (chemical genetic matrix, 2015).
Out of some 5,500 compounds screened, about 2,000 (36%) were called active. Another 18% or so got no clear call; they are omitted. Cut-off read from the data, not from the text of the source: active = normalized growth mostly below about 0.91 (no sharp cut-off); inconclusive = no clear call, values can overlap the other calls; inactive = mostly above about 0.92. This is one part of the list.

Assay: chemical genetic growth profiling, strain panel (AID 1159580);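 note: tested at 20 µM; growth read once vehicle control cultures reached saturation at 30 °C; 1 = growth at the plate median or of vehicle wells; lower values mean less growth of the strain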
Conditions: S. cerevisiae deletion strains, growth OD

Measured: normalized growth

CCCCN(C)C(=O)c1cc([N+](=O)[O-])cc2c1-c1ccc([N+](=O)[O-])cc1C2=C(C#N)C#N
inactive: locus YAR019C, strain CDC15, stronger effect = lower value 0.984 | locus YBL105C, strain PKC1, stronger effect = lower value 0.988 | locus YBR135W, strain CKS1, stronger effect = lower value 0.985 | locus YBR136W, strain MEC1, stronger effect = lower value 0.977 | locus YBR160W, strain CDC28, stronger effect = lower value 0.979 | locus YDL017W, strain CDC7, stronger effect = lower value 0.985 | locus YDL028C, strain MPS1, stronger effect = lower value 0.976 | locus YDL101C, strain DUN1, stronger effect = lower value 0.98 | locus YDL108W, strain KIN28, stronger effect = lower value 0.974 | locus YDL132W, strain cdc53, stronger effect = lower value 0.969 | locus YDL214C, strain PRR2, stronger effect = lower value 0.983 | locus YDR052C, strain DBF4, stronger effect = lower value 0.975 | locus YDR054C, strain cdc34, stronger effect = lower value 0.98 | locus YDR226W, strain ADK1, stronger effect = lower value 0.994 | locus YDR477W, strain SNF1, stronger effect = lower value 0.972 | locus YER123W, strain YCK3, stronger effect = lower value 0.942 | locus YER133W, strain GLC7, stronger effect = lower value 0.984 | locus YFL009W, strain cdc4, stronger effect = lower value 0.983 | locus YFL029C, strain CAK1, stronger effect = lower value 0.98 | locus YFR003C, strain YPI1, stronger effect = lower value 0.984 | locus YFR019W, strain FAB1, stronger effect = lower value 0.961 | locus YFR028C, strain CDC14, stronger effect = lower value 0.98 | locus YGR040W, strain KSS1, stronger effect = lower value 0.978 | locus YGR052W, strain FMP48, stronger effect = lower value 0.953 | locus YGR092W, strain DBF2, stronger effect = lower value 0.944 | locus YHR030C, strain SLT2, stronger effect = lower value 0.968 | locus YHR079C, strain IRE1, stronger effect = lower value 0.957 | locus YHR082C, strain KSP1, stronger effect = lower value 1.04 | locus YHR205W, strain SCH9, stronger effect = lower value 0.976 | locus YIL147C, strain SLN1, stronger effect = lower value 0.982 | locus YJL095W, strain BCK1, stronger effect = lower value 0.868 | locus YJL128C, strain PBS2, stronger effect = lower value 0.959 | locus YJL157C, strain FAR1, stronger effect = lower value 0.988 | locus YJR016C, strain ILV3, stronger effect = lower value 0.973 | locus YJR066W, strain TOR1 (second series), stronger effect = lower value 0.971 | locus YJR066W, strain TOR1, stronger effect = lower value 0.973 | locus YKL048C, strain ELM1, stronger effect = lower value 0.98 | locus YKL067W, strain YNK1, stronger effect = lower value 0.971 | locus YKL101W, strain HSL1, stronger effect = lower value 0.951 | locus YKL193C, strain SDS22, stronger effect = lower value 0.977 | locus YKL203C, strain TOR2, stronger effect = lower value 1.01 | locus YLR113W, strain HOG1, stronger effect = lower value 0.871 | locus YLR133W, strain CKI1, stronger effect = lower value 0.99 | locus YLR403W, strain SFP1, stronger effect = lower value 0.966 | locus YML070W, strain DAK1, stronger effect = lower value 0.94 | locus YMR001C, strain CDC5, stronger effect = lower value 0.977 | locus YMR205C, strain PFK2 (second series), stronger effect = lower value 0.985 | locus YMR277W, strain FCP1, stronger effect = lower value 0.976 | locus YNL006W, strain LST8, stronger effect = lower value 0.983 | locus YNL020C, strain ARK1, stronger effect = lower value 0.985 | locus YNL161W, strain CBK1, stronger effect = lower value 0.983 | locus YNL183C, strain NPR1, stronger effect = lower value 0.968 | locus YNL207W, strain RIO2, stronger effect = lower value 0.979 | locus YNL222W, strain SSU72, stronger effect = lower value 0.978 | locus YNL307C, strain MCK1 (second series), stronger effect = lower value 0.907 | locus YOL078W, strain AVO1, stronger effect = lower value 0.968 | locus YOL136C, strain PFK27, stronger effect = lower value 0.941 | locus YOR061W, strain CKA2, stronger effect = lower value 0.971 | locus YOR119C, strain RIO1, stronger effect = lower value 1.03 | locus YOR231W, strain MKK1, stronger effect = lower value 0.876 | locus YOR329C, strain SCD5, stronger effect = lower value 0.99 | locus YPL031C, strain PHO85, stronger effect = lower value 0.967 | locus YPL153C, strain RAD53, stronger effect = lower value 0.986 | locus YPL204W, strain HRR25, stronger effect = lower value 0.958 | locus YPL209C, strain IPL1, stronger effect = lower value 0.986 | locus YPL256C, strain CLN2, stronger effect = lower value 0.968 | locus YPR025C, strain CCL1, stronger effect = lower value 0.982 | locus YPR106W, strain ISR1, stronger effect = lower value 0.985 | locus YPR111W, strain DBF20, stronger effect = lower value 0.993 | strain NNK1, stronger effect = lower value 0.994 | strain TSCII, stronger effect = lower value 0.98
